6 compounds from the supplement of paper PMC9694430 can be followed below.

Molecules are shown by their SMILES.

Holding throughout (experiment): thermal shift delta Tm vs DMSO control; higher = stronger stabilization (binding)
Holding throughout (settings): 12.5 µM; protein concentration 2 µM

The test system of test [1] is LOC_OS02G45750-cb003. The method, boiled down:
(§1)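 Rice kinase domain constructs were expressed in E. coli, purified, and tested by differential scanning fluorimetry with compound added in DMSO. Each well of a 96-well plate held 19.5 μl of 2 μM kinase in 100 mM potassium phosphate pH 7.5, 150 mM NaCl, 10% glycerol and 5 × SYPRO Orange, and fluorescence was read from 25°C to 95°C at 0.05°C/s. The melting temperature shift is the mean of triplicates, taken against protein with DMSO alone after Boltzmann fitting.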

The subject of test [2] is LOC_OS02G54510-cb004. The method, boiled down:
as §1

For test [3], the system named is LOC_OS03G04050-cb001. In outline:
as §1

Test [4] deals with LOC_OS03G12390-cb001. The method, boiled down: as §1
Test [5] has as its system LOC_OS03G27990-cb004. In outline: as §1
The subject of test [6] is LOC_OS03G50450-cb001. In outline: as §1
Test [7] has as its system LOC_OS03G50810-cb003. In outline:
as §1

Test [8] has as its system LOC_OS04G35114-cb001. In outline:
as §1

Test [9] relates to T1, LOC_OS04G38480-cb003.
T1 sequence (whole entry): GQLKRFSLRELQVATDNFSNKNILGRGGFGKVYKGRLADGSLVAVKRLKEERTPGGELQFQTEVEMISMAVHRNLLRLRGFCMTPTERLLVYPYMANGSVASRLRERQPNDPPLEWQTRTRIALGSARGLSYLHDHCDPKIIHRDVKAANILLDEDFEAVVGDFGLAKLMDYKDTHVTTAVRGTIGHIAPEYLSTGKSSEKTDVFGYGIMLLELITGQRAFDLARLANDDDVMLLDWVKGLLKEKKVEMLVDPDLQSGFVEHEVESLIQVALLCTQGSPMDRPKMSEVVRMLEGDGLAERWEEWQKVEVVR
The method, boiled down:
as §1

Test [10] concerns T2, LOC_OS04G41100-cb001.
T2 sequence (whole entry): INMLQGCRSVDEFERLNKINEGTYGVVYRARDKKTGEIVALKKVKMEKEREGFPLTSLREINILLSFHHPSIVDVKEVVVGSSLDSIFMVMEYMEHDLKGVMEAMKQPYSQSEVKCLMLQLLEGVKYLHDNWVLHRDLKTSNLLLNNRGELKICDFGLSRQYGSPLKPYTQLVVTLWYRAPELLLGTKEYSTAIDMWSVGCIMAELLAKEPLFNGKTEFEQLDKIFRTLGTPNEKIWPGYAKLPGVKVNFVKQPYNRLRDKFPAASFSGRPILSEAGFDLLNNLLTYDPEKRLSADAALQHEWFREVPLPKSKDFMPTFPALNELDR
In outline: as §1

Test [11] concerns LOC_OS04G57630-cb004. In outline: as §1
Test [12] has as its system LOC_OS05G07850-cb002. In outline:
as §1

For test [13], the system named is LOC_OS05G16824-cb004. The method, boiled down:
as §1

The subject of test [14] is LOC_OS05G28520-cb001. In outline:
as §1

In test [15] the test system is LOC_OS05G30820-cb001. In outline:
as §1

The subject of test [16] is LOC_OS05G43570-cb004. The method, boiled down:
as §1

Test [17] has as its system LOC_OS06G16330-cb003. In outline: as §1
Test [18] relates to T3, LOC_OS06G22820-cb001.
T3 sequence (whole entry): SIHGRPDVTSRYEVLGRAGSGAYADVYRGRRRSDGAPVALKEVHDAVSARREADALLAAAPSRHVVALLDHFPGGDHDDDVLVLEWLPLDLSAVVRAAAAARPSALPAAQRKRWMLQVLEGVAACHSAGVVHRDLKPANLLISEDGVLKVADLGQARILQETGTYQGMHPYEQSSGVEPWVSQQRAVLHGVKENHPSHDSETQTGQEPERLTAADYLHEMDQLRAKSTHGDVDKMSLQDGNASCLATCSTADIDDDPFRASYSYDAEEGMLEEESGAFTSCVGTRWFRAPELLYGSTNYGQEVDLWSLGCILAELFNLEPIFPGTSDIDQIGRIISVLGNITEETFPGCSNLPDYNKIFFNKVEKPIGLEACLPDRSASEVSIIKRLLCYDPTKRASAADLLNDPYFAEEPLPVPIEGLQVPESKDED
In outline:
as §1

In test [19] the test system is LOC_OS07G06570-cb004. In outline: as §1
Test [20] has as its system LOC_OS07G07230-cb001. The method, boiled down: as §1

LOC_OS06G16330-cb003, sequence (as listed by the source): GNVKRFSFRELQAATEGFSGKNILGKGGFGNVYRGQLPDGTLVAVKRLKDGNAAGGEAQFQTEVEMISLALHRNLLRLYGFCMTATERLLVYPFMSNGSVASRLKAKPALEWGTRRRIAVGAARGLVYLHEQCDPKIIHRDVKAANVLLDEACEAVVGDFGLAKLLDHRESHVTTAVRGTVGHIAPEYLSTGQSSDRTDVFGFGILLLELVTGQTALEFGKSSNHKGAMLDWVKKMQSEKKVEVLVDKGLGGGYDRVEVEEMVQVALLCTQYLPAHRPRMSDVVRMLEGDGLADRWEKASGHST

Regarding `COCCNCc1ccc(-c2cc3nccc(Oc4ccc(NC(=O)C5(C(=O)Nc6ccc(F)cc6)CC5)cc4F)c3s2)nc1` [Sitravatinib (MGCD516)], the “thermal shift delta Tm” value came out at 6.42 °C in [1]; 1.08 °C in [2]; 0.75 °C in test [3]; 0.75 °C in [4]; 1.06 °C in [5]; 0.57 °C in test [6]. Also, the “thermal shift delta Tm” value in test [7] was 3.13 °C; in test [8], 6.52 °C; in [9] it was 3.71 °C; in [10], 3.13 °C; in test [11] it was 7.89 °C; in test [12] it was 14.5 °C. In addition, the “thermal shift delta Tm” value in [13] was found to be 10.7 °C; in test [14] it was 7.64 °C; in test [15], 0.29 °C; in test [16], 0.73 °C; in test [17] it was 9.07 °C; in [18], 0.6 °C. For the same compound, the “thermal shift delta Tm” value in test [19] was 0.67 °C; in test [20], -0.46 °C.

As for `CCCNC(=O)Nc1ccc(Oc2ncnc3cc(OC)c(OC)cc23)cc1Cl`, the “thermal shift delta Tm” value is -0.23 °C in test [1]; -0.21 °C in [2]; -0.21 °C in test [3]; 0.74 °C in [4]; -0.33 °C in [5]; -0.08 °C in test [6]. For the same compound, the “thermal shift delta Tm” value is 0.49 °C in test [7]; 0.48 °C in test [8]; -0.17 °C in [9]; -0.34 °C in [10]; 0.94 °C in [11]; 5.45 °C in test [12]. The “thermal shift delta Tm” value in test [13] is -1.66 °C; in test [14] it was -0.19 °C; in [15], 0.49 °C; in [16], 0.07 °C; in test [17] it was 1.43 °C; in test [18], 0.78 °C. Also, the “thermal shift delta Tm” value in test [19] was 0.73 °C; in test [20] it was 0.03 °C.

With `CC1(COc2ccc3c(c2)ncn3-c2ccc3cccc(N4CCC(N)CC4)c3n2)COC1`, the “thermal shift delta Tm” value in [1] was determined as 16.4 °C; in [2] it was 0.52 °C; in test [3], 0.13 °C; in test [4] it was 1.74 °C; in test [5], 7.81 °C; in test [6] it was 0.06 °C. In addition, the “thermal shift delta Tm” value worked out at 8.62 °C in test [7]; 9.74 °C in test [8]; 3.29 °C in test [9]; 0.23 °C in test [10]; 5.42 °C in test [11]; 16.1 °C in [12]. In addition, the “thermal shift delta Tm” value turned out to be 11.8 °C in [13]; 0.28 °C in [14]; 1.67 °C in test [15]; 0.2 °C in test [16]; 7.62 °C in [17]; 0.26 °C in [18]. For the same compound, the figures for the “thermal shift delta Tm” value in test [19] and in test [20] were 0.43 °C and -0.34 °C, respectively.

As for `CN1CCCN(C(=O)c2cccc(-c3ccc(/C=C4/C(=O)Nc5ccc(Cl)cc54)o3)c2)CC1`, the “thermal shift delta Tm” value worked out at 5.04 °C in test [1]; 0.59 °C in test [2]; 0.65 °C in test [3]; 3.37 °C in test [4]; 1.12 °C in test [5]; 0.49 °C in [6]. Also, the “thermal shift delta Tm” value was 2.85 °C in test [7]; 4.61 °C in [8]; 2.24 °C in test [9]; 1.74 °C in test [10]; 2.23 °C in [11]; 6.78 °C in test [12]. Moreover, the “thermal shift delta Tm” value in test [13] was 4.08 °C; in [14], 1.14 °C; in test [15], 0.63 °C; in test [16], 0.58 °C; in [17], 1.36 °C; in test [18] it was 0.37 °C. In addition, the figures for the “thermal shift delta Tm” value in test [19] and in test [20] were 2.41 °C and 0.77 °C, respectively.

As for `Nc1cccc(S(=O)(=O)N2CCCN(S(=O)(=O)c3ccc4c(c3)OCCO4)CC2)c1`, the “thermal shift delta Tm” value in test [1] was 0.54 °C; in test [2], 0.12 °C; in test [3], 0.38 °C; in test [4] it was 0.13 °C; in [5], 0.13 °C; in [6] it was 0.24 °C. Moreover, the “thermal shift delta Tm” value in [7] was 0.28 °C; in test [8], 0.8 °C; in [9] it was 1.86 °C; in [10] it was 0.33 °C; in test [11], -0.1 °C; in test [12], 0.55 °C. The “thermal shift delta Tm” value in test [13] is -0.03 °C; in test [14] it was 0.74 °C; in test [15], 0.46 °C; in test [16] it was 0.1 °C; in test [17], -0.91 °C; in [18], 0.44 °C. The entries for the “thermal shift delta Tm” value in test [19] and in test [20] were 1.4 °C and 0.56 °C, respectively.

Take `CC(=O)Nc1cccc(-n2c(=O)n(C3CC3)c(=O)c3c(Nc4ccc(I)cc4F)n(C)c(=O)c(C)c32)c1`: the “thermal shift delta Tm” value in test [1] is 0.35 °C; in test [2], -0.04 °C; in test [3], 0.2 °C; in [4] it was -0.13 °C; in test [5], 0.22 °C; in [6], 0.62 °C. Also, the “thermal shift delta Tm” value in test [7] was 0.43 °C; in test [8], 0.56 °C; in test [9], 0.86 °C; in test [10], 0.62 °C; in test [11], 0.23 °C; in test [12] it was 0.88 °C. In addition, the “thermal shift delta Tm” value in test [13] was -0.98 °C; in test [14], 0.48 °C; in test [15], 0.42 °C; in [16], 0.15 °C; in test [17], -0.52 °C; in [18], 0.44 °C. The results for the “thermal shift delta Tm” value in test [19] and in test [20] were 0.26 °C and -0.16 °C, respectively.
